Experimental data reported in PubChem BioAssay (NCI).
The panel holds about 83,000 compounds, 20% with a hit somewhere; the sample as a whole holds those more often.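 Growth was measured after 48 h exposure to one concentration of compound in 96-well plates. Values under 10 count as active.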 Activity calls are given as the source filed them.

Tests used:
Assay in all cases: NCI-60 one-dose screen, 48 h (100 = growth as untreated, 0 = no growth, -100 = all killed)
Conditions in all cases: 10 µM unless noted
DU-145 prostate = tested on: DU-145 prostate
K-562 leukemia = tested on: K-562 leukemia
MALME-3M melanoma = tested on: MALME-3M melanoma
MDA-MB-231 breast = tested on: MDA-MB-231 breast
RXF 393 renal = tested on: RXF 393 renal
SF-268 CNS = tested on: SF-268 CNS
SF-295 CNS = tested on: SF-295 CNS
SF-539 CNS = tested on: SF-539 CNS
UACC-257 melanoma = tested on: UACC-257 melanoma
M14 melanoma = tested on: M14 melanoma
HCT-15 colon = tested on: HCT-15 colon
HT29 colon = tested on: HT29 colon
SNB-75 CNS = tested on: SNB-75 CNS
SNB-19 CNS = tested on: SNB-19 CNS
U251 CNS = tested on: U251 CNS
PC-3 prostate = tested on: PC-3 prostate
UACC-62 melanoma = tested on: UACC-62 melanoma
LOX IMVI melanoma = tested on: LOX IMVI melanoma
SK-MEL-28 melanoma = tested on: SK-MEL-28 melanoma
SK-MEL-5 melanoma = tested on: SK-MEL-5 melanoma

Measured: growth

CC1=NN(c2ccc(S(=O)(=O)O)cc2Cl)C(=O)C1
inactive: DU-145 prostate 162% | K-562 leukemia 115% | MALME-3M melanoma 129% | MDA-MB-231 breast 102% | RXF 393 renal 108% | SF-268 CNS 127% | SF-295 CNS 105% | SF-539 CNS 92.9% | UACC-257 melanoma 110% | M14 melanoma 96.1% | HCT-15 colon 112% | HT29 colon 109% | SNB-75 CNS 90.2% | SNB-19 CNS 96.2% | U251 CNS 107% | PC-3 prostate 103% | UACC-62 melanoma 103% | LOX IMVI melanoma 104% | SK-MEL-28 melanoma 122%

N#CC1=C(N)Oc2c(sc3c(F)cccc23)C1c1ccc(Cl)cc1 (centres undefined)
active: RXF 393 renal 9.87% | SF-539 CNS -0.306% | M14 melanoma -26.1% | PC-3 prostate 8.41%
inactive: DU-145 prostate 41% | K-562 leukemia 14.2% | MALME-3M melanoma 57.9% | MDA-MB-231 breast 43.5% | SF-268 CNS 45.3% | SF-295 CNS 20.2% | UACC-257 melanoma 66.4% | HCT-15 colon 23.9% | HT29 colon 15.6% | SNB-75 CNS 13.8% | SNB-19 CNS 29.2% | U251 CNS 25.7% | LOX IMVI melanoma 30.3% | SK-MEL-28 melanoma 49.6%

Cc1ccc(Sc2sc(-c3ccccc3)nc2[P+](c2ccccc2)(c2ccccc2)c2ccccc2)cc1
inactive: DU-145 prostate 10.7% | SF-268 CNS 15.5% | SF-539 CNS 11.8% | SNB-19 CNS 10.4% | SK-MEL-28 melanoma 25.5%
active: K-562 leukemia 2.4% | MALME-3M melanoma -22.4% | MDA-MB-231 breast -29.5% | RXF 393 renal -21.5% | SF-295 CNS -20.9% | UACC-257 melanoma 2.98% | M14 melanoma -7.46% | HCT-15 colon 1.24% | HT29 colon 3.9% | SNB-75 CNS -3.74% | PC-3 prostate -30.6% | SK-MEL-5 melanoma -97.6% | UACC-62 melanoma -33.7%

O=C1c2cccc3cccc(c23)C(=O)N1CC#Cc1ccc2c3c(cccc13)C(=O)N(CCN1CCNCC1)C2=O
active: K-562 leukemia -15.3% | MALME-3M melanoma -45% | MDA-MB-231 breast 7.95%
inactive: DU-145 prostate 99.5% | RXF 393 renal 82.9% | SF-268 CNS 93.8% | SF-295 CNS 94.1% | SF-539 CNS 10.2% | UACC-257 melanoma 104% | M14 melanoma 101% | HCT-15 colon 61.7% | HT29 colon 23.5% | SNB-75 CNS 99.6% | SNB-19 CNS 86.2% | U251 CNS 56.4% | PC-3 prostate 85.5% | UACC-62 melanoma 105% | SK-MEL-28 melanoma 13.5%

CCCCCCCCNc1cccc2c1C(=O)c1ccccc1C2=O
inactive: DU-145 prostate 112% | K-562 leukemia 97.2% | MALME-3M melanoma 108% | MDA-MB-231 breast 96.1% | RXF 393 renal 100% | SF-268 CNS 94.9% | SF-295 CNS 112% | SF-539 CNS 121% | UACC-257 melanoma 98.2% | M14 melanoma 107% | HCT-15 colon 107% | HT29 colon 89.7% | SNB-75 CNS 98.3% | SNB-19 CNS 96.4% | U251 CNS 110% | PC-3 prostate 104% | UACC-62 melanoma 96% | LOX IMVI melanoma 105% | SK-MEL-28 melanoma 114%

CCCCN1CCCCn2c1nc1c2c(=O)n(C)c(=O)n1C
inactive: DU-145 prostate 105% | K-562 leukemia 91.2% | MALME-3M melanoma 116% | MDA-MB-231 breast 103% | RXF 393 renal 108% | SF-268 CNS 105% | SF-295 CNS 106% | SF-539 CNS 116% | UACC-257 melanoma 97% | M14 melanoma 106% | HCT-15 colon 108% | HT29 colon 102% | SNB-75 CNS 94.1% | SNB-19 CNS 104% | U251 CNS 95% | PC-3 prostate 108% | UACC-62 melanoma 101% | LOX IMVI melanoma 99% | SK-MEL-28 melanoma 117%

COc1ccc(-c2n[nH]nc2-c2cc3ccccc3s2)cc1O
active: K-562 leukemia 5.55% | MDA-MB-231 breast -3% | SF-539 CNS -13.4%
inactive: DU-145 prostate 25.1% | MALME-3M melanoma 74.7% | RXF 393 renal 16.4% | SF-268 CNS 37% | SF-295 CNS 26.9% | UACC-257 melanoma 50.2% | M14 melanoma 12.4% | HCT-15 colon 20% | HT29 colon 29.9% | SNB-75 CNS 35.5% | SNB-19 CNS 27.6% | U251 CNS 15.8% | PC-3 prostate 16% | UACC-62 melanoma 33.7% | LOX IMVI melanoma 20.6% | SK-MEL-28 melanoma 38.4%

Cc1ccnc2c(OCc3ccccc3)cccc12
inactive: DU-145 prostate 97.1% | K-562 leukemia 99.2% | MALME-3M melanoma 84.4% | MDA-MB-231 breast 72.1% | RXF 393 renal 95.1% | SF-268 CNS 92.5% | SF-295 CNS 89.9% | SF-539 CNS 104% | UACC-257 melanoma 115% | M14 melanoma 93.4% | HCT-15 colon 90.3% | HT29 colon 99.4% | SNB-75 CNS 95.4% | SNB-19 CNS 100% | U251 CNS 92.7% | PC-3 prostate 96.8% | UACC-62 melanoma 85.8% | LOX IMVI melanoma 87.4% | SK-MEL-28 melanoma 95.6%
